For 40 compounds, Potency and activity change, negative = cytotoxicity results are on record in PubChem BioAssay (NCATS).

Inconclusive results are not listed. Where a call stands in place of a potency, no number is given. Values without a mark were called inactive. The source made the active and inactive calls. The call rests on the fitted dose curve; in most records, active means well fitted cell-killing curve with a large enough effect; inconclusive means small, poorly fitted or top-dose-only effect, or effect the other way; inactive means flat fitted curve, though single readings scatter.

The experiment deals with PA-1. Nature of the experiment: Primary qHTS to identify gynecologic anti-cancer compounds using libraries of approved drugs and bioactive compounds (AID 1345084). Further: nearly all actives have a fitted effect of over 55% in size. As to conditions: Gynecologic cancer cell panel viability, ATPlite luminescence, 48 h; series mostly up to 57.5 µM. The gist of the method: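 ATP-based viability (ATPlite), 1,000 cells/well, 16 h pre-incubation, 48 h compound at 37 C, 5% CO2, 15 min RT before read.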
`CC(=O)N1CCN(c2ccc(O)cc2)CC1`: the Potency result was “inactive”.

For `[O-][n+]1cccc(/C(Cl)=N/OC[C@@H](O)CN2CCCCC2)c1`, the Potency entry is “inactive”.

As for `CC(C)C(=O)OCc1cccc(OC(=O)[C@@H]2N3C(=O)[C@@H](NC(=O)Cc4ccccc4)[C@H]3SC2(C)C)c1`, the Potency entry is “inactive”.

Regarding `CC(C)NC(=O)c1ccc(C=O)cc1`, the Potency result is “inactive”.

With `COc1cc2nc(Cl)nc(N)c2cc1OC`, the Potency entry was “inactive”.

With `COc1cc(/C=C/C(N)=O)cc(OC)c1OC`, the Potency result is “inactive”.

For the compound `Cc1onc(-c2ccccc2)c1C(=O)Cl`, the Potency result was “inactive”.

As to `O=c1[nH]c2ccccc2c(=O)n1CCCl`, the Potency entry was “inactive”.

Take `CSCC[C@H](NC(=O)[C@H](Cc1c[nH]c2ccccc12)NC(=O)CCNC(=O)OC(C)(C)C)C(=O)N[C@@H](CC(=O)O)C(=O)N[C@@H](Cc1ccccc1)C(N)=O`: the Potency entry is “inactive”.

With `CCN1CCN(c2cc(-c3ccc(F)cc3)c3c(n2)CCCCCC3)CC1`, the Potency entry was “inactive”.

With `N#CC1(c2ccc(F)cc2)CCC(=O)CC1`, the Potency entry is “inactive”.

Regarding `Cc1ccc(CCn2c3c(c4cc(Cl)ccc42)CN(C)CC3)cn1`, the Potency result was “inactive”.

Regarding `CN1Cc2cc(C(=O)N3CCC(C4CCNCC4)CC3)ccc2N[C@@H](CC(=O)O)C1=O`, the Potency result was “inactive”.

For the compound `CCCC(=O)O[C@]1(C(=O)CC)CC[C@H]2[C@@H]3CCC4=CC(=O)CC[C@]4(C)[C@H]3[C@@H](O)C[C@@]21C`, the Potency result is “inactive”.

Take `COc1ccccc1N1CCN(CCN2C(=O)CC3(CCCC3)CC2=O)CC1`: the Potency entry was “inactive”.

In the case of `CNC(=O)c1c(I)c(NC(C)=O)c(I)c(C(=O)O)c1I`, the Potency entry was “inactive”.

For the compound `O=C1c2ccccc2CCc2ccccc21`, the Potency entry was “inactive”.

As to `Cc1nc2n(c(=O)c1CCN1CCC(C(=O)c3ccc(F)cc3)CC1)CCS2`, the Potency entry was “inactive”.

Consider `CCOc1ccccc1OCC1CNCCO1` (stereo not given), for which the Potency result is “inactive”.

Consider `NCC[C@H](O)C(=O)N[C@@H]1C[C@H](N)[C@@H](O[C@H]2O[C@H](CN)[C@@H](O)[C@H](O)[C@@H]2O)[C@H](O)[C@@H]1O[C@H]1O[C@H](CO)[C@@H](O)[C@H](N)[C@@H]1O`, for which the activity change, negative = cytotoxicity is 20.2% [at 0.462 µM].

Take `O=C(c1cc(O)c(O)c(O)c1)c1ccc(O)c(O)c1O`: the Potency entry was “inactive”.

`CC(C)(Oc1ccc(Cl)cc1)C(=O)OCCCOC(=O)C(C)(C)Oc1ccc(Cl)cc1`: the Potency entry is “inactive”.

For the compound `COc1cc(OC)nc(O[C@H](C(=O)O)C(OC)(c2ccccc2)c2ccccc2)n1`, the Potency entry is “inactive”.

`CCC(=O)O[C@]1(C(=O)COC)[C@@H](C)C[C@H]2[C@@H]3CCC4=CC(=O)C=C[C@]4(C)C3(F)[C@@H](O)C[C@@]21C` (stereo not given in full): the Potency entry is “inactive”.

Regarding `Cc1ccc(C(=O)C(=O)O)cc1C`, the Potency entry was “inactive”.

For the compound `C/C(=C1\CCOC(=O)S1)N(C=O)Cc1cnc(C)nc1N`, the Potency result is “inactive”.

For `O=C(C1CCCCC1)N1CC(=O)N2CCCc3ccccc3C2C1` (stereo not given), the Potency entry is “inactive”.

On to `O=C(O)c1ccc(OCCN2CCCCC2)cc1`, for which the Potency result was “inactive”.

With `C/C(=C(/OCCOc1ccc(Cl)cc1)c1ccc(Cl)cc1Cl)n1ccnc1`, the Potency entry is “inactive”.

For the compound `CC(=O)[C@H]1CC[C@H]2[C@@H]3C=CC4=CC(=O)CC[C@@]4(C)[C@@H]3CC[C@]12C`, the Potency result was “inactive”.

As to `Oc1ccccc1-c1nnco1`, the Potency entry was “inactive”.

For `C#Cc1ccc(-c2ccccc2F)cc1`, the Potency entry was “inactive”.

`CC(Oc1c(Cl)cccc1Cl)C1=NCCN1` (stereo not given): the Potency entry was “inactive”.

`CCCCOC(=O)CCCCCCCCC(=O)OCCCC`: the Potency result was “inactive”.

Consider `CC(C)C[C@@H]1[C@H](c2ccccc2)OC(=O)N1CCCN1CCCCCC1`, for which the Potency entry is “inactive”.

For the compound `COC(=O)CCCCC(CCSS/C(CCO)=C(\C)N(C=O)Cc1cnc(C)nc1N)SC(C)=O` (stereo not given), the Potency result was “inactive”.

Consider `CNC[C@H](O)[C@@H](O)[C@H](O)[C@H](O)CO`, for which the Potency entry was “inactive”.

Take `COc1ccc2c(c1)c(CC(=O)OC/C=C(\C)CC/C=C(\C)CCC=C(C)C)c(C)n2C(=O)c1ccc(Cl)cc1`: the Potency entry is “inactive”.

Consider `CCCCCCCC(=O)[O-].CCCCCCCC(=O)[O-].[Zn+2]`, for which the Potency result is “inactive”.

Consider `CC(=O)N(c1onc(C)c1C)S(=O)(=O)c1ccc(N)cc1`, for which the Potency entry is “inactive”.
